Records with an inconclusive call do not appear. Active and inactive are the calls of the source. Unless noted, the call rests on the fitted dose curve; in most records, active means well fitted curve in the direction sought with a large enough effect; inconclusive means small, poorly fitted or top-dose-only effect, or another doubt; inactive means no such curve, though single readings can be large; an effect the other way counts as inactive or inconclusive.
Assays:
[1] = AP1 Signaling Pathway (AID 357; active means well fitted curve in either direction with a large enough effect, not every such curve was filed as active;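 further: ME-180 reporter cells stimulated with EGF at its EC50 level; on the % scale 0 is the no-effect control and ±100 the full control effect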); settings: ME-180 AP-1-bla reporter, EGF-induced, beta-lactamase ratio, 5 h; at 7.69 µM (top of the series) unless noted
Procedure, shortened: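 Read-out was the 460nm/530nm emission ratio (excitation 405nm) after CCF4 loading for 2.5 hours at room temperature. Cells carried an AP-1-driven beta-lactamase reporter, were stimulated with EC50 EGF plus compound for 5 hours, and AC50 values came from titrations.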

[2] = molecular target: Cytochrome P450 1A2 (Homo sapiens) (UniProt P05177); assay: p450-cyp1a2 (AID 410; calls by dose curve; further: potency means the concentration at half of the fitted maximal effect)
Procedure, shortened: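 O-Demethylation of luciferin 6' methyl ether by human CYP1A2 is monitored as luciferase luminescence. Substrate sits at Km (100uM); enzyme is 20nM. Values are scaled to 57 uM furafylline as maximal inhibition.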

[3] = Stat Signaling Pathway (AID 446; active means well fitted curve in either direction with a large enough effect, not every such curve was filed as active;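 further: ME-180 cervical cancer cells given 40 pM IL-6 alongside compound; SIE-controlled beta-lactamase reporter measured as 460/530 nm FRET emission ratio; on the % scale 0 is the no-effect control and ±100 the full control effect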)
Procedure, shortened: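 FRET read-out (405 nm excitation, 460/530 nm emission) of a beta-lactamase reporter under a STAT-inducible element in ME-180 cervical carcinoma cells. Cells with compound receive 40 pM IL-6 for 5 h. Values are normalised to AC90 stimulation and AC90 JAK-inhibitor controls.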

[4] = molecular target: Glucocorticoid receptor (Homo sapiens) (UniProt P04150); assay: GR-GFP Redistribution (AID 450;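 active means compounds whose dose series gives a full or clear partial fitted curve of increased nuclear translocation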; further: potency means the concentration at half of the fitted maximal effect); settings: U2OS GR-GFP nuclear translocation, laser cytometry, 2 h
[5] = molecular target: Glucocorticoid receptor (Homo sapiens) (UniProt P04150); assay: GR-EFC Redistribution (AID 451; calls by dose curve; further: potency means the concentration at half of the fitted maximal effect); settings: CHO-K1 GR-EFC translocation, beta-gal luminescence, 2 h
Procedure, shortened: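 CHO-K1 cells stably expressing nuclear-localized β-gal enzyme acceptor and GR fused C-terminally to the enzyme donor fragment; ligand-driven nuclear translocation restores β-gal by complementation. Compounds titrated up to 46 uM final, 2 h at 37 °C; luminescence read.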

[6] = molecular target: Mitogen-activated protein kinase 10 (Mus musculus) (UniProt Q61831); assay: JNK3 AlphaScreen Assay (AID 530; active means well fitted curve in either direction with a large enough effect, not every such curve was filed as active;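 further: kinase came from lysate of stimulated human HepG2 cells; signal reports phosphorylation of biotinylated GST-cJun 1-79 at Ser73 with 10 µM ATP; on the % scale 0 is the no-effect control and ±100 the full control effect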)
Procedure, shortened: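 Phosphorylation of biotinylated GST-cJun(1-79) at Ser73 is measured by AlphaScreen proximity luminescence. Enzyme is JNK3 in HepG2 lysates activated with interleukin-1beta and tumor necrosis factor alpha; ATP is 10 uM final.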

[7] = molecular target: 3',5'-cyclic-AMP phosphodiesterase 4B (Homo sapiens) (UniProt Q07343); assay: qHTS Assay for Inhibitors of PDE-IV (AID 607; active means well fitted activation curve with a large enough effect in the main read-out, with a control signal flat, not every such curve was filed as active; further: % of control where 0% means no effect)
Procedure, shortened: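 Cell-based read-out of cAMP via a modified cyclic nucleotide-gated channel and membrane potential dye (535/590 nm) in HEK293 cells expressing PDE4 endogenously. Compounds tested up to 22.9 uM final; 100 uM RO 20-1724 reference.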

[8] = molecular target: Guanine nucleotide-binding protein G(i) subunit alpha-1 (Homo sapiens) (UniProt P63096); assay: qHTS Assay for Inhibitors of RGS12 GoLoco Motif Activity (Green Fluorophore) (AID 879);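 further: 0% = labeled peptide with Gαi1 and full inhibition = labeled peptide alone without protein; negative values mean loss of peptide binding seen as reduced polarization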
Procedure, shortened: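 A drop in FITC polarization marked displacement of the FITC-tagged RGS12 GoLoco peptide (10 nM) from Gαi1 (50 nM). Compounds were incubated 10 min at room temperature in Tris pH 7.5 buffer containing 150 mM NaCl, 0.1 mM GDP and 0.05% NP40; unlabeled peptide titration served as control.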

[9] = molecular target: Cytochrome P450 2C9 (Homo sapiens) (UniProt P11712); assay: qHTS Assay for Inhibitors and Substrates of Cytochrome P450 2C9 (AID 883); further: on the % scale 0 is the no-effect control and ±100 the full control effect; nearly all actives have a fitted effect of over 60% in size
Procedure, shortened: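 CYP2C9 deoxyluciferin hydroxylation, 37C, 60 min with NADPH regeneration; 10nM enzyme, 100uM Luciferin-H (KM). Glo detection reagent stopped reaction; luminescence normalized to sulphaphenazole (57uM) full inhibition.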

[10] = molecular target: Cytochrome P450 3A4 (Homo sapiens) (UniProt P08684); assay: qHTS Assay for Activators of Cytochrome P450 3A4 (AID 885); further: nearly all actives have a fitted effect of over 65% in size
Procedure, shortened: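 Luminescent readout of luciferin formed from 25 uM Luciferin-PPXE (KM level) by 20 nM CYP3A4 in 200 mM KPO4, with 60 min NADPH-driven reaction at room temperature after 10 min compound exposure. Ketoconazole (57 uM) defined 100% inhibition.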

[11] = molecular target: Cytochrome P450 2D6 (Homo sapiens) (UniProt P10635); assay: qHTS Assay for Inhibitors and Substrates of Cytochrome P450 2D6 (AID 891); further: potency means the concentration at half of the fitted maximal effect; nearly all actives have a fitted effect of over 60% in size
Procedure, shortened: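 Luminescent read-out of luciferin formed by 5 nM human CYP2D6 demethylating 30 uM Luciferin-ME EGE (Km level) over 60 min at room temperature after NADPH regeneration addition. Data normalized to full inhibition by 1.43 uM quinidine.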

[12] = qHTS Assay for Identification of Small Molecule Agonists for Hypoxia Response Element Signaling Pathway (AID 914; active means well fitted activation curve with a large enough effect in the signal ratio, with a control signal flat, not every such curve was filed as active; the % refers to the signal ratio; further: % of control where 0% means no effect); settings: ME-180 (cervical carcinoma) HRE-bla reporter, beta-lactamase ratio, CoCl2, 17 h; activation: hits give high values
Procedure, shortened: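 A beta-lactamase reporter under hypoxia response element control in ME-180 cells served as the system. Compound titrations plus EC50 CoCl2 ran 17 h at 37 degrees Celsius; AC50 values were fitted from %Activity.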

[13] = qHTS Assay for Identification of Small Molecule Agonists for Thrombopoietin (TPO) Signaling Pathway (AID 917); further: on the % scale 0 is the no-effect control and ±100 the full control effect
Procedure, shortened: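 Human TPO receptor–transfected Ba/F3 cells (murine, IL-3-dependent) in IL-3-deficient medium; compounds plus TPO at EC50, 26 pM final; 24 hrs, 37 C; GpIIb-luciferase luminescence after 10 min RT detection.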

[14] = molecular target: Muscarinic acetylcholine receptor M1 (Rattus norvegicus) (UniProt P08482); assay: qHTS Assay for Antagonists of Acetylcholine Muscarinic M1 Receptor: Kinetic Measurement of Intracellular Calcium Response (AID 943); further: potency means the concentration at half of the fitted maximal effect; nearly all actives have a fitted effect of over 75% in size
Procedure, shortened: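 Antagonism is measured as inhibition of the carbachol-evoked calcium rise in CHO cells transfected with rat M1. Cells are dye-loaded, exposed to compound for 10 min, then stimulated with 100 nM carbachol (EC80).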

[15] = molecular target: Pyruvate kinase (Leishmania mexicana) (UniProt Q27686); assay: qHTS Validation Assay for Inhibitors of Leishmania Mexicana Pyruvate Kinase (AID 945);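 further: 0% = DMSO only neutral control wells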
Procedure, shortened: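 Compounds are tested as eight-point concentration series. Reactions contain 0.2 nM LmPYK E451W, 0.5 mM PEP, 0.1 mM ADP, 7 mM MgCl2 and 50 mM KCl at pH 7.2, run 1 h at room temperature, then read by PKLight luminescence.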

[16] = molecular target: Pyruvate kinase PKM (Homo sapiens) (UniProt P14618); assay: qHTS Assay for Activators of Human Muscle Pyruvate Kinase (AID 954; active means well fitted curve in the direction sought with a large enough effect, not every such curve was filed as active;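 further: 0% = uninhibited enzyme and -100% = no enzyme or full thiadiazolimine inhibition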)
Procedure, shortened: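 ATP production by PKM2 detected via luciferase luminescence after 1 h room-temperature reaction (0.1 nM enzyme, PEP at Km 0.5 mM, ADP 0.1 mM, pH 7.2 imidazole buffer). Inhibition scaled to no-enzyme control; activation referenced to 0.3 nM enzyme wells.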

[17] = molecular target: Alpha-galactosidase A (Homo sapiens) (UniProt P06280); assay: Counterscreen for Glucocerebrosidase Inhibitors: qHTS Assay for Human alpha-Galactosidase at pH 4.5 (AID 992); further: 0% is about no effect
Procedure, shortened: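 Fluorogenic 1536-well qHTS at pH 4.5 (citrate, Tween-20): 2 nM enzyme, 80 uM 4-MU-alpha-galactoside, 20 min room temperature, NaOH/glycine stop. Titration 0.7 nM to 77 uM, data normalized to no-enzyme and full-activity controls, Hill-fitted AC50.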

[18] = molecular target: alpha-glucosidase (Oryza sativa, rice) (UniProt Q653V4); assay: Counterscreen for Glucocerebrosidase Inhibitors: qHTS Assay for Rice alpha-Glucosidase at pH 5.0 (AID 997);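 further: 0% = full activity with enzyme and -100% = basal without enzyme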
Procedure, shortened: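 Endpoint fluorogenic assay at pH 5.0: compounds (0.7 nM to 77 uM) titrated against 4 nM rice enzyme and 400 uM 4-MU-alpha-glucoside for 20 min at room temperature; NaOH/glycine stop, read ex 365/em 440 nm, Hill-fitted AC50.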

[19] = molecular target: DNA repair nuclease/redox regulator APEX1 (Homo sapiens) (UniProt P27695); assay: qHTS Validation Assay for Inhibitors of the Human Apurinic/apyrimidinic Endonuclease 1 (APE1) (AID 1705)
Procedure, shortened: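 Substrate: 50 nM final fluorophore/quencher THF-abasic duplex. Enzyme preincubated with compounds 15 min, RT. Progress derived from fluorescence difference, third minus first kinetic read.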

[20] = Counterscreen for APE1 Inhibitors: Fluorescent Dye Displacement Validation Assay (AID 1707);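 further: plate controls were ThO with dsDNA and no compound for no effect and ThO without dsDNA for full effect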
Procedure, shortened: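 Counterscreen flags promiscuous DNA binders: compounds displacing ThO from duplex DNA (abasic THF site, 50 nM) reduce 540 nm emission (480 nm excitation). ThO 250 nM final; Tris-HCl pH 7.5 with NaCl, MgCl2 and Tween-20.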

[21] = molecular target: Endonuclease 4 (Escherichia coli (strain K12)) (UniProt P0A6C1); assay: Counterscreen for APE1 Inhibitors: qHTS Validation Assay for Inhibitors of Endonuclease IV (AID 1708); further: on the % scale 0 is the no-effect control and ±100 the full control effect
Procedure, shortened: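 Enzyme (2 nM) + compound, 15 min RT; add 50 nM TAMRA/BHQ-2 THF-site dsDNA; kinetic read ex525/em598, 3 reads/60 s; activity = read 3 − read 1. Buffer Tris pH 7.5, 50 mM NaCl, 2 mM MgCl2, DTT, Tween-20.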

[22] = qHTS for differential inhibitors of proliferation of Plasmodium falciparum line 7G8 (AID 1815);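 further: potency means the concentration at half of the fitted maximal effect; parasite growth measured after three days of incubation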
[23] = qHTS for differential inhibitors of proliferation of Plasmodium falciparum line GB4 (AID 1816); settings: Potency: Plasmodium falciparum GB4 proliferation inhibition;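 further: potency means the concentration at half of the fitted maximal effect; parasite growth measured after 72 h incubation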
[24] = qHTS for differential inhibitors of proliferation of Plasmodium falciparum line 3D7 (AID 1876); further: potency means the concentration at half of the fitted maximal effect
[25] = qHTS for differential inhibitors of proliferation of Plasmodium falciparum line W2 (AID 1883); settings: Potency: Plasmodium falciparum W2 proliferation inhibition;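 further: potency means the concentration at half of the fitted maximal effect; parasites grown with compound for 72 h before lysis and staining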
[26] = molecular target: Ferritin light chain (Equus caballus) (UniProt P02791); assay: qHTS Validation Assay for Identification of Novel General Anesthetics (AID 2323); further: on the % scale 0 is the no-effect control and ±100 the full control effect
Procedure, shortened: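 Normalized fluorescence response, scaled between free 1-AMA and 1-AMA/apoferritin complex, fitted to a four-parameter Hill equation for concentration-effect values. Binding mix: 10 uM horse-spleen apoferritin, 50% saturated 1-AMA in PBS; read 380/535 nm after 10 min.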

[27] = molecular target: ATP-dependent DNA helicase Q1 (Homo sapiens) (UniProt P46063); assay: qHTS Validation Assay for Inhibitors of RecQ-Like Dna Helicase 1 (RECQ1) (AID 2353);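 further: plate controls were DMSO vehicle for no effect and enzyme-free control for full effect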
Procedure, shortened: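 RECQ1T1 50 nM; forked duplex (20 bp + 30-nt ss tails) 200 nM, ATP 2 mM final; pH 8.0, 2 mM MgCl2, 2.5 ug/ml poly(dI-dC); 15 min compound preincubation; discontinuous kinetic read over 2 h at RT.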

[28] = molecular target: RecQ-like DNA helicase BLM (Homo sapiens) (UniProt P54132); assay: qHTS Validation Assay for Inhibitors of Bloom's syndrome helicase (BLM) (AID 2364);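 further: plate controls were DMSO vehicle for no effect and enzyme-free control for full effect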
Procedure, shortened: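 BLM 50 nM in 25 mM Tris-HCl pH 8.0, 5 mM NaCl, 2 mM MgCl2, 1 mM DTT, 0.01% Tween-20, 2.5 ug/ml poly(dI-dC); 15 min cpd preinc, RT. Start: 200 nM forked DNA + 2 mM ATP (final). TAMRA read, 2 reads 2 h apart.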

[29] = Validation screen for small molecules that induce DNA re-replication in MCF 10A normal breast cells (AID 463097); further: 0% is about no effect; nearly all actives have a fitted effect of over 60% in size
Procedure, shortened: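 Following 48 hr compound incubation (37 C, 5% CO2), MCF 10A cells receive Hoechst for 40 min at 37 C. Nuclei are then scanned (excitation 405 nm, emission 500-530 nm) for total fluorescence intensity.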

[30] = molecular target: M-phase phosphoprotein 8 (Homo sapiens) (UniProt Q99549); assay: qHTS Validation Assay for Inhibitors for MPP8 Chromodomain Interactions with Methylated Histone Tails (AID 488949);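 further: 50 nM MPP8 with 50 nM peptide preformed then compounds added for 30 min; AlphaScreen signal from MPP8 chromodomain bound to biotinylated H3K9me3 peptide; top concentration of the series differs between compounds; on the % scale 0 is the no-effect control and ±100 the full control effect; nearly all actives have a fitted effect of over 55% in size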
Procedure, shortened: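 Chemiluminescent proximity assay: histidine-tag capture via nickel acceptor beads, biotin peptide via streptavidin donor beads. Protein and peptide each at 50 nM, pH 7.4, with 30 min incubations at room temperature for complex formation, compound exposure and bead binding.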

[31] = molecular target: Transient receptor potential cation channel subfamily V member 1 (Homo sapiens) (UniProt Q8NER1); assay: HTS Assay for Compounds that Act as Enhancers of the Vanilloid Receptor 1 (AID 488979); further: 0% is about no effect
Procedure, shortened: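 TRPV1-expressing cells loaded with Fluo-8 calcium dye; compounds added and calcium influx read kinetically for 3 min (agonist phase), then capsaicin at EC20 added and read 2 min more for enhancement. Fluorescence ex 480/em 520 nm.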

[32] = molecular target: Thyrotropin-releasing hormone receptor (Homo sapiens) (UniProt P34981); assay: qHTS for Small Molecule Agonists and Allosteric Enhancers of Human TRH Receptor: Validation Screen for Agonists (AID 493127;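 active means calcium activation more than 3 SD above the typical response in the agonist read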;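 further: intracellular calcium rise by fluo-8 fluorescence before TRH EC20 addition; 0% is about no effect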); settings: TRH receptor agonist cell assay; at 2 µM; hits give high values
Procedure, shortened: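 Compounds are added by online pintool to dye-loaded TRHR cells while fluorescence is recorded every second. A rise in calcium signal during the agonist read marks activation; a later 10 nM TRH addition (EC20) serves the separate enhancer mode.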

[33] = molecular target: Galactokinase (Homo sapiens) (UniProt P51570); assay: qHTS Validation Assay for Inhibitors of Human Galactokinase (GALK) (AID 493189); further: 0% is about no effect
Procedure, shortened: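 Enzyme activity is inferred from ATP consumption: human GALK phosphorylates galactose (100 uM) using 35 uM ATP for 1 h at room temperature, and luciferase-based Kinase-Glo Plus reports unconsumed ATP.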

[34] = Validation screen for small molecules that induce DNA re-replication in SW480 colon adenocarcinoma cells (AID 504364); further: 0% is about no effect
Procedure, shortened: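 Image-based qHTS: compounds were incubated with SW480 cells for 48 hr, nuclei stained with Hoechst, and per-nucleus fluorescence intensity scanned to flag cells with excess DNA content.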

[35] = molecular target: Voltage-gated inwardly rectifying potassium channel KCNH2 (Homo sapiens) (UniProt Q12809); assay: qHTS Assay for Small Molecule Inhibitors of the Human hERG Channel Activity (AID 588834);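 further: potency means the concentration at half of the fitted maximal effect; lower thallium flux fluorescence means stronger hERG block; nearly all actives have a fitted effect of over 50% in size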
Procedure, shortened: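 Homogeneous FluxOR thallium flux assay using hERG-expressing U2OS cells (BacMam). Compound treatment about 10 minutes preceded stimulation; reduced fluorescence taken as channel block.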

Sequence of Glucocorticoid receptor (Homo sapiens) (P04150 whole entry, looked up, the tested form may be a part): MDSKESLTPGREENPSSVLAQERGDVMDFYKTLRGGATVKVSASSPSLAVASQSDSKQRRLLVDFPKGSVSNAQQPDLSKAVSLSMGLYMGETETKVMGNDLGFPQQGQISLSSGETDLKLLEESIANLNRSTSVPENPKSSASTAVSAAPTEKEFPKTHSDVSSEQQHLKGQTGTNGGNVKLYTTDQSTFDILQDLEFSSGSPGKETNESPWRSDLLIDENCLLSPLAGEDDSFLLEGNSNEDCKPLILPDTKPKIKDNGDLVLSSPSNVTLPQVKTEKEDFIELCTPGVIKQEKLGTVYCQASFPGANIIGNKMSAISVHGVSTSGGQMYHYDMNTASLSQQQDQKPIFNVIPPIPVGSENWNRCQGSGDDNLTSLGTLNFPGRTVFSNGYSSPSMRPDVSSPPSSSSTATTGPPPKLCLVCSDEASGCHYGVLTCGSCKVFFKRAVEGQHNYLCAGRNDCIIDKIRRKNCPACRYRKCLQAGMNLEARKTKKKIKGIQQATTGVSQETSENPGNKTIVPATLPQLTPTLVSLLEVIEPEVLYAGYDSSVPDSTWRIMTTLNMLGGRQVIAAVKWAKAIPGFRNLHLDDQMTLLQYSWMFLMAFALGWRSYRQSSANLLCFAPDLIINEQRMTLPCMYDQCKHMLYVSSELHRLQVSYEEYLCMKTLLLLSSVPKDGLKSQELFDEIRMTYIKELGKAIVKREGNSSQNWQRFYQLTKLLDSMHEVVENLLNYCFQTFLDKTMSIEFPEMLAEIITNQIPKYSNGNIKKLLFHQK
Sequence of Cytochrome P450 2C9 (Homo sapiens) (P11712 whole entry, looked up): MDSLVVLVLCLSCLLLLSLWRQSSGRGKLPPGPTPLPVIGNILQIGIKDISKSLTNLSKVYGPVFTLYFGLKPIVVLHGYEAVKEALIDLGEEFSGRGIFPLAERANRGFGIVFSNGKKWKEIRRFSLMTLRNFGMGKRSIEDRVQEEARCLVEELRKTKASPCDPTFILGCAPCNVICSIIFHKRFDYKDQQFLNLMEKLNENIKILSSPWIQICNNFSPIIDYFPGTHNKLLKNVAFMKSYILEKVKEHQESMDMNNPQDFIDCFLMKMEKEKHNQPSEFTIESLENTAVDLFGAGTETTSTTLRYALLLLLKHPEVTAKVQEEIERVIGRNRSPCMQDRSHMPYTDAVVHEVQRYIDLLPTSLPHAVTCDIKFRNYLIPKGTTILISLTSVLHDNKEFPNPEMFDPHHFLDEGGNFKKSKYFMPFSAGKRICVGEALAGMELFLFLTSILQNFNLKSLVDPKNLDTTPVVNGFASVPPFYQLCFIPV
Sequence of 3',5'-cyclic-AMP phosphodiesterase 4B (Homo sapiens) (Q07343 whole entry, looked up): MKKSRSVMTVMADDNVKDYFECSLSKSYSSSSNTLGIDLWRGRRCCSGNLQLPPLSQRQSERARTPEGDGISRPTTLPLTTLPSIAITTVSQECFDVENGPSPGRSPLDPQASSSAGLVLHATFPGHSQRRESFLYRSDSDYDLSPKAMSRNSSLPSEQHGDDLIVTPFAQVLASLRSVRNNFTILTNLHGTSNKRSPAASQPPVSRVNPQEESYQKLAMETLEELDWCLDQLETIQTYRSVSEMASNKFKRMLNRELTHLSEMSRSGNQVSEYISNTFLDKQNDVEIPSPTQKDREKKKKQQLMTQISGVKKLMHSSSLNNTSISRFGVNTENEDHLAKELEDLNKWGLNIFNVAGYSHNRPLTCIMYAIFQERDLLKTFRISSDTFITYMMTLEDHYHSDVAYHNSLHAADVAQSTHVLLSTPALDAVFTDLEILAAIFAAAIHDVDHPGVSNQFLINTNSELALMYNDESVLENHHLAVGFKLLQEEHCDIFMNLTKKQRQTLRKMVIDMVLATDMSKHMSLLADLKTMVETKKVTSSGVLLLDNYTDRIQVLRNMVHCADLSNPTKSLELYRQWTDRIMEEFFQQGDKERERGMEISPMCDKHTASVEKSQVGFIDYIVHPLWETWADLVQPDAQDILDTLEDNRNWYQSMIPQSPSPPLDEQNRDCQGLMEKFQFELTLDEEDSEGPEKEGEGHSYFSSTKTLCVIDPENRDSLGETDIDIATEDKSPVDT
Sequence of Cytochrome P450 1A2 (Homo sapiens) (P05177 whole entry, looked up): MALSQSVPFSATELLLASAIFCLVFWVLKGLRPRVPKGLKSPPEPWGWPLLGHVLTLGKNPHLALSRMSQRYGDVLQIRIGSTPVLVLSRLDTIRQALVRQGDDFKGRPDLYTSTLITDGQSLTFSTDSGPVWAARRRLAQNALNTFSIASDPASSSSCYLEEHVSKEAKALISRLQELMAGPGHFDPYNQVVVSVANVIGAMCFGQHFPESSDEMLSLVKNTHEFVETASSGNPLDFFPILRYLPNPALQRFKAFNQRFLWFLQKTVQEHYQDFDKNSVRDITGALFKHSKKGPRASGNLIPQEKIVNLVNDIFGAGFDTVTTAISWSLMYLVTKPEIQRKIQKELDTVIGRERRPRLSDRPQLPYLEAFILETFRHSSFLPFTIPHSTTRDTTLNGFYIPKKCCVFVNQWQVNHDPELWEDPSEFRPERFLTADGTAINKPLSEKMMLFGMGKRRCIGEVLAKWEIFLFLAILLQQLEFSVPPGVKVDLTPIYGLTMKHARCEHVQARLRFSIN
Sequence of RecQ-like DNA helicase BLM (Homo sapiens) (P54132 whole entry, looked up): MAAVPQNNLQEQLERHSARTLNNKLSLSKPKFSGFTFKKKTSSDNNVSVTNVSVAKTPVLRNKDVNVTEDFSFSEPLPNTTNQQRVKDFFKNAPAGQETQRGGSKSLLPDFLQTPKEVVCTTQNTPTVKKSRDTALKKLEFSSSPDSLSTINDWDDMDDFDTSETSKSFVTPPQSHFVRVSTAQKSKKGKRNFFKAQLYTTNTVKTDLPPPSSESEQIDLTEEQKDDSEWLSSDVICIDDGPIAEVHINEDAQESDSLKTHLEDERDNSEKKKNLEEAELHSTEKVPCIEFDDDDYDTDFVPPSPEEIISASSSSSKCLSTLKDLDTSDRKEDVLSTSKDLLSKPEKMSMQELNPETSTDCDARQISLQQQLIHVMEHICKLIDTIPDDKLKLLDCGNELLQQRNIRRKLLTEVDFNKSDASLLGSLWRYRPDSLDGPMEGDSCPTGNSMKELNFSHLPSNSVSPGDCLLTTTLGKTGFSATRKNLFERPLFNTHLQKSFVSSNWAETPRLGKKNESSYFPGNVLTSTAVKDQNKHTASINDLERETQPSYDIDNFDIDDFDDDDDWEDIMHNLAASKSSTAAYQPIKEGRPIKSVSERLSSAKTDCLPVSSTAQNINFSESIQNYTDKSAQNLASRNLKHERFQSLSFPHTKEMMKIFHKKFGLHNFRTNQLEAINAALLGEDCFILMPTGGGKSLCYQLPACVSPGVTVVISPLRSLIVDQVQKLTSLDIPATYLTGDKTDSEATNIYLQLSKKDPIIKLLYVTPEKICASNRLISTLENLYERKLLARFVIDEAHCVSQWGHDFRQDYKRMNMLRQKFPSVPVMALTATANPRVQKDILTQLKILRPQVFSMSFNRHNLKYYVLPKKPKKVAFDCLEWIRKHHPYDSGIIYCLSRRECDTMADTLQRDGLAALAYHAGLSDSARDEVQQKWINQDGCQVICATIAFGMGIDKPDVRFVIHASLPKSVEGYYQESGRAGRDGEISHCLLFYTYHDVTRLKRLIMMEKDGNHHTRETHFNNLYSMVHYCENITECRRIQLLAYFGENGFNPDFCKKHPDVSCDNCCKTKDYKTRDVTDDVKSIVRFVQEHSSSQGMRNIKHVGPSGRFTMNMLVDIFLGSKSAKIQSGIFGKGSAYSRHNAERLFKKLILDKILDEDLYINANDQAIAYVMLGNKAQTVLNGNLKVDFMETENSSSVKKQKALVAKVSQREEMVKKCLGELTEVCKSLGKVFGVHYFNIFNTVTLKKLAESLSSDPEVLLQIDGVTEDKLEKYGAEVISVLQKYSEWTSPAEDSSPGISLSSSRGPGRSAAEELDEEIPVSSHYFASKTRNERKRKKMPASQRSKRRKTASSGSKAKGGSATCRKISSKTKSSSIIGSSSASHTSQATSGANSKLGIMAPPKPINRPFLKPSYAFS
Sequence of Guanine nucleotide-binding protein G(i) subunit alpha-1 (Homo sapiens) (P63096 whole entry, looked up): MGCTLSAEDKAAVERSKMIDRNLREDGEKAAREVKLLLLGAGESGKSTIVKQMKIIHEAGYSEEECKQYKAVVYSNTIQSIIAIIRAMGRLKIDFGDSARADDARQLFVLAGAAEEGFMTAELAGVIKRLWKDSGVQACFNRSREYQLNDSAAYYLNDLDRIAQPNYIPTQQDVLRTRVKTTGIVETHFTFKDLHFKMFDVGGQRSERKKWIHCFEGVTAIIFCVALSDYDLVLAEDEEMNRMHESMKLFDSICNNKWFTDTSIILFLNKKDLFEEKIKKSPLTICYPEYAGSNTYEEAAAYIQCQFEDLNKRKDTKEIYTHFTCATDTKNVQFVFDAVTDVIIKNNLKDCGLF
Sequence of Pyruvate kinase (Leishmania mexicana) (Q27686 2-499 E452W): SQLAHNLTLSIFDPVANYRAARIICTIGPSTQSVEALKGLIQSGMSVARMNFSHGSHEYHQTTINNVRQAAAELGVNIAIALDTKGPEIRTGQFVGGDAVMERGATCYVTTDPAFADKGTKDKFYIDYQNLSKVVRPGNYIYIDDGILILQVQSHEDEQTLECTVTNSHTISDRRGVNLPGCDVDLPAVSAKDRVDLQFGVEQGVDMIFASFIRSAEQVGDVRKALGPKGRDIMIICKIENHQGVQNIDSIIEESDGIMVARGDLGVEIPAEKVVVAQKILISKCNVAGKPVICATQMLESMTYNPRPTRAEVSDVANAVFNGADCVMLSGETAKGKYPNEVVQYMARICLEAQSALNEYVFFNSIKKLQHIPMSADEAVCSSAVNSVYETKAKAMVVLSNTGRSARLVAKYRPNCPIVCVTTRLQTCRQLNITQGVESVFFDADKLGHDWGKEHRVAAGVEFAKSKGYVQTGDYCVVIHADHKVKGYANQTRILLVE
Sequence of Ferritin light chain (Equus caballus) (P02791 2-175 limits assumed): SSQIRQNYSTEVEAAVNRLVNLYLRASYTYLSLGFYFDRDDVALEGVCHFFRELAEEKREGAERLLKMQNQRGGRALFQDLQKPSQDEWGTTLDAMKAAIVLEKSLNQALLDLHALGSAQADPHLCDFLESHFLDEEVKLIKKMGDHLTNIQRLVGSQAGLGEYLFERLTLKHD

CCCCN1CCC(COC(=O)c2cc(Cl)c(N)c3c2OCCO3)CC1
active: Potency [2] 12.6 µM | Potency [11] 1.26 µM | Potency [14] 5.62 µM | Potency [22] 10 µM | Potency [23] 12.6 µM | Potency [24] 8.91 µM | Potency [25] 7.08 µM | Potency [35] 2.24 µM
inactive: activity change, negative = inhibition [1] -2.87% [at 38 µM] | outcome [3] | Potency [4] > 46 µM | Potency [5] > 46 µM | Potency [6] | Potency [7] | Potency [8] | Potency [9] | outcome [10] | activation [12] 7.22% | outcome [13] | outcome [15] | outcome [16] | outcome [17] | outcome [18] | Potency [19] | outcome [20] | Potency [21] | outcome [26] | outcome [27] | Potency [28] | Potency [29] | Potency [30] | outcome [31] | activation [32] 1.19% | outcome [33] | Potency [34]
